Screens (PubChem)
An excerpt weighted towards active compounds, which were near 2% of everything screened.
NOD2-RIPK2 inh: blocks binding of human NOD2 to RIPK2. O43353. CHO BLA complementation NOD2-RIPK2, CCF4 ratio. inhibition, % at 4.98 µM. 360,000 tested, 0.38% active; in the data active means inhibition above about 21%
Exocytosis inh: lytic granule exocytosis inhibition; TALL-104 LAMP-1 surface exposure, flow cytometry; cells stimulated with thapsigargin and PMA; inhibition, % at 10 µM; 360,000 tested, 0.66% active; AID 651702;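 active means inhibition above about 55%, limit read from the data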
TLR9-MyD88 block: inhibitors of human TLR9-MyD88 binding; Q9NR96+Q99836; CHO BLA complementation TLR9-MyD88, CCF4 FRET ratio; inhibition, % at 4.98 µM; 340,000 tested, 0.21% active; AID 504734;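 active means inhibition above the mean over all tested compounds plus 3 SD, cut at about 21% in these data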
B2AR ag: agonists of human beta-2 adrenergic receptor inducing internalization. P07550. Am2.2-beta2AR cells, FAP receptor internalization, flow cytometry. response, % (concentration not given with the values). 340,000 tested, 0.43% active. AID 504454;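 active means response above a set limit, near 3 SD of response in nonfluorescent compounds, cut at about 42% in these data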
ABHD5-PLIN5 inh: ABHD5-PLIN5 protein interaction inhibition. Split G. princeps luciferase complementation, luminescence, 4 h. AID 602281. inhibition, % at 4 µM. 360,000 tested, 0.78% active. Q00G26+Q8WTS1;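 active means inhibition above the mean inhibition across every tested compound plus 3 SD, cut at about 22% in these data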
TLR4 MyD88 comp: TLR4-MyD88 interaction inhibition in cells. inhibition, % at 8.4 µM. HeLa CL3-4 TLR4/MyD88 BLA complementation, FRET ratio. O00206+Q99836. AID 861. 200,000 tested, 0.18% active; in the data active means inhibition above about 25%
ABHD5 PLIN5 conf: confirmation of human ABHD5-PLIN5 interaction inhibitors; shares compounds with ABHD5-PLIN5 inh; biochemical ABHD5-PLIN5 interaction, luminescence; inhibition, % at 4 µM; 2,200 tested, 67% active; AID 651612; in the data active means inhibition above about 23%
HNF4 split-luc: counter-screen for ABHD5-PLIN5 inhibitors: HNF4 split-luciferase; shares compounds with ABHD5-PLIN5 inh; HNF4 dimerization, luminescence, biochemical; inhibition, % at 4 µM; 2,200 tested, 77% active; AID 651674;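 active means mean inhibition across replicate wells exceeding the computed hit threshold, cut at about 13% in these data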;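 further: light from luciferase halves that rejoin when HNF4 fusion proteins dimerize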
Large screens that a line does not name were inactive (follow-up assays come after a bar, where shown); ! = not active in a repeat.

O=C(c1ccco1)N1CCC2CC1c1c(Cl)cccc12 (configuration not stated)	none (no result: B2AR ag, TLR4 MyD88 comp)
COc1ccc(C2=NN(C(=O)COC(=O)c3ccc(S(C)(=O)=O)c([N+](=O)[O-])c3)C(c3ccco3)C2)cc1 (configuration not stated)	ABHD5-PLIN5 inh 29 (no result: TLR4 MyD88 comp) | ABHD5 PLIN5 conf 51 | HNF4 split-luc 90
CC(Sc1ccc(Cl)cc1)C(=O)Nc1ccc2c(c1)OCO2 (configuration not stated)	none
CC(C)NC(=O)C1(C)CCN1C(=O)c1ccccc1Oc1ccccc1 (configuration not stated)	none (no result: TLR9-MyD88 block, B2AR ag, TLR4 MyD88 comp)
Cc1cc(N(CCO)CCO)ccc1N=Nc1cc(F)ccc1F	ABHD5-PLIN5 inh 31 | ABHD5 PLIN5 conf 22 | HNF4 split-luc 17
CN(C)c1ccc(C=c2c3ccccc3n3c2c2c([n+]3C)CCCC2)cc1	Exocytosis inh 70, ABHD5-PLIN5 inh 29 (no result: TLR4 MyD88 comp) | ABHD5 PLIN5 conf 28 | HNF4 split-luc 36
Cc1ccc(Cn2ncc(Cl)c(Cl)c2=O)cc1	none
CN1CCN(CCCNC(=O)c2ccc(/C=C3\Oc4ccccc4N(Cc4ccccc4F)C3=O)cc2)CC1	none (no result: TLR4 MyD88 comp)
N#Cc1ccc(C(C(=O)NC2CCCCC2)n2c(=O)c(-c3ccco3)nc3ccccc32)cc1 (configuration not stated)	ABHD5-PLIN5 inh 82 (no result: TLR9-MyD88 block, B2AR ag, TLR4 MyD88 comp) | ABHD5 PLIN5 conf 84 | HNF4 split-luc 32
CC(C)=CCOc1ccc2c(C)c(CCC(=O)N3C[C@H]4C[C@@H](C3)c3cccc(=O)n3C4)c(=O)oc2c1C	none (no result: TLR9-MyD88 block, B2AR ag, TLR4 MyD88 comp)
CC(C)CNC(=O)c1cccc2c(-c3cccc(C(N)=O)c3)coc12	none (no result: TLR9-MyD88 block, B2AR ag, TLR4 MyD88 comp)
O=C(COc1ccccc1Cl)Nc1ccc(N2CCCC2)cc1	ABHD5-PLIN5 inh 26 (no result: TLR4 MyD88 comp) | ABHD5 PLIN5 conf 45 | HNF4 split-luc inactive
Cn1cc(C(=O)N/N=C/C(Br)=C\c2ccccc2)ccc1=O	ABHD5-PLIN5 inh 26 | ABHD5 PLIN5 conf inactive | HNF4 split-luc 26
CCCC1Cc2[nH]c(=O)c(C#N)cc2CO1 (configuration not stated)	none (no result: TLR4 MyD88 comp)
Cc1ccc(NC(=O)Cn2c(C)cc(C)c(C#N)c2=O)c(Cl)c1	none
Cc1cc(C)n2nc(SCC(=O)N3CC(C)CC(C)C3)nc2n1 (configuration not stated)	none (no result: TLR4 MyD88 comp)
O=C1NC(=O)c2c(Br)c(Br)c(Br)c(Br)c21	none (no result: TLR4 MyD88 comp)
COc1cc(N(C)C)ccc1C=c1c2ccccc2n2c1cc(-c1ccccc1)[n+]2C	Exocytosis inh 100, ABHD5-PLIN5 inh 24 (no result: TLR4 MyD88 comp) | ABHD5 PLIN5 conf inactive | HNF4 split-luc 26
CSc1ncccc1C(=O)N1CCCC(Nc2ccc(C)c(C)c2)C1 (configuration not stated)	none (no result: TLR4 MyD88 comp)
Cc1csc(N=Nc2ccc(N(C)C)cc2)[n+]1[O-]	ABHD5-PLIN5 inh 28.7 (no result: B2AR ag, TLR4 MyD88 comp) | ABHD5 PLIN5 conf 26.4 | HNF4 split-luc 31.6
O=C(O)c1ccccc1NS(=O)(=O)c1ccc(N/N=C/c2ccc(O)c(O)c2)c([N+](=O)[O-])c1	none (no result: TLR4 MyD88 comp)
CC(C)C[C@H]1CNC(=S)N1C[C@H]1CCCN1C[C@H](CC(C)C)N1C[C@H](Cc2ccc(O)cc2)N(CCc2ccccc2)C1=S	ABHD5-PLIN5 inh 26 (no result: TLR9-MyD88 block, B2AR ag, TLR4 MyD88 comp) | ABHD5 PLIN5 conf inactive | HNF4 split-luc inactive
O=C(O)c1cccc(S(=O)(=O)Nc2ccc3oc(=O)sc3c2)c1	ABHD5-PLIN5 inh 63 | ABHD5 PLIN5 conf inactive | HNF4 split-luc 42
Cc1cccc(C)c1NC(=O)C(c1ccc(-c2ccccc2)cc1)n1c(=O)c(-c2ccco2)nc2ccccc21 (configuration not stated)	ABHD5-PLIN5 inh 90 (no result: TLR9-MyD88 block, B2AR ag, TLR4 MyD88 comp) | ABHD5 PLIN5 conf 96 | HNF4 split-luc 27
Cc1ccccc1/C=N/Nc1nc2ccccc2[nH]1	none
Cc1nc(C(F)(F)F)ccc1C(=O)N1CCC1(C)C(=O)Nc1ccc2c(c1)OCO2 (configuration not stated)	none (no result: TLR9-MyD88 block, B2AR ag, TLR4 MyD88 comp)
